Only some compounds are listed: those with a hit (about 19% of all), similar ones and a draw of the others.
TDP1 cell noCPT – qHTS for Inhibitors of human tyrosyl-DNA phosphodiesterase 1 (TDP1): qHTS in cells in absence of CPT | DT40 Tdp1-/- hTDP1 cells, no CPT, ATP luminescence, 48 h | Potency, µM (highest dose often 46.2 µM), for the others: at the top dose activity change, negative = growth inhibition, hits mostly inhibitors | 420,000 tested, 15% active | AID 686978, 2013; also: potency is read from the fitted curve at half-maximal effect; nearly all actives have a fitted effect of over 55% in size
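Compound effects on proliferation are scored in DT40 Tdp1-/-;hTDP1 cells in the absence of CPT. ATP levels (CellTiter-Glo luminescence) are recorded after a ≥48 hr, 37 °C incubation.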
HT1080 IDH1KD tx – toxicity to HT-1080 IDH1 knockdown cells (counter line). 360,000 tested, 2% active. AID 686971. Potency, µM (highest dose often 46.1 µM), inactives show at the top dose activity, negative = toxicity, hits mostly cytotoxic. HT-1080 IDH1 knockdown viability, ATP luminescence, 48 h;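 also: potency is read from the fitted curve at half-maximal effect; 0% = DMSO wells and -100% = cell-free medium wells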
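HT-1080-IDH1KD cells (IDH1 knocked down), 750/well in RPMI with 5% FBS, treated with compound 48 h at 37 degrees C. Viability by CellTiter-Glo luminescence, normalised to DMSO and no-cell wells; concentration-response curves classed.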
HT1080NT lethal – kills 2HG-producing HT-1080-NT fibrosarcoma cells | HT-1080-NT fibrosarcoma viability, CellTiter-Glo ATP luminescence, 48 h | Potency, µM (titrated, usually from 46.1 µM), for the others: at the highest dose activity, negative = less viability, most hits filed as cytotoxic | 360,000 tested, 1.6% active | AID 686970;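 also: NT is the 2HG producing partner of a matched IDH1 knockdown line; potency is read from the fitted curve at half-maximal effect; 0% = DMSO-treated cells and -100% = media-only wells without cells; nearly all actives have a fitted effect of over 55% in size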
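Compounds were tested in concentration-response format on HT-1080-NT cells for 48 hours at 37 degrees C. Cell viability came from CellTiter-Glo luminescence; curves were classified by r2, response magnitude and activity.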
TDP1 cell CPT – growth inhibition of DT40 Tdp1-/-;hTDP1 cells with camptothecin (screen for TDP1 inhibitors); chicken DT40 Tdp1-/-;hTDP1 cells + 20 nM CPT, ATP luminescence, 48 h; Potency, µM (highest dose often 46.2 µM), for inactives: at the top dose activity change, negative = growth inhibition, actives largely listed as inhibitors; 420,000 tested, 12% active; AID 686979; also: potency is read from the fitted curve at half-maximal effect; nearly all actives have a fitted effect of over 55% in size
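Cell growth measured by CellTiter-Glo luminescence after a minimum 48 h, 37 C compound exposure with 20 nM CPT in Tdp1-knockout DT40 cells stably expressing hTDP1, seeded 400/well; qHTS titration format.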
IL1B secr inh – blocks inflammasome-driven IL-1 beta release. AID 743279. 360,000 tested, 4.7% active. THP-1 LPS/ATP IL-1B secretion, AlphaLISA, 16 h; active compounds read low. activity change, % at 57.5 µM; in the data active = activity change below about -50%; inconclusive = mostly about -30% to -49%
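Secreted IL-1B measured by AlphaLISA bead assay after 16 h compound exposure of THP-1 cells; compounds (final up to 57.5 uM) added 1 h before LPS (250 ng/mL) and ATP (1.25 mM) stimulation; lower signal means less secretion.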
Active calls of the source: *; u = inconclusive; x = no result shown; [ ] = another dose, or the depositor's remark. Unless noted, calls follow the shape of the dose curve; as a rule, active = well fitted curve in the direction sought with a large enough effect; inconclusive = small, poorly fitted or top-dose-only effect, or another doubt; inactive = no such curve, though single readings can be large; an effect the other way counts as inactive or inconclusive. Unless noted, % is scaled to controls: 0 for no effect and ±100 for the full control effect.

SMILES	TDP1 cell noCPT	HT1080 IDH1KD tx	HT1080NT lethal	TDP1 cell CPT	IL1B secr inh
O=C(COC(=O)c1cc(S(=O)(=O)N2CCOCC2)ccc1F)Nc1ccc(Cl)cn1	8%	-1%	2%	-18%	45
C/C(=N\NC(=O)c1nnn(-c2nonc2N)c1C(C)C)c1cc(C)sc1C	u	-21%	-20%	u	-10
COc1ccccc1CNC(=O)C[C@@H]1C[C@H]2c3cc(NC(=O)c4ccc5c(c4)OCO5)ccc3O[C@H]2[C@@H](CO)O1	u	-5%	-9%	u	-5
O=C1/C(=C/c2ccc(O)cc2)COc2ccccc21	-17%	u	u	0%	-104*
CCOC(=O)c1ccc(S(=O)(=O)N2CCN(C(=O)c3cccc(S(=O)(=O)N4CC(C)OC(C)C4)c3)CC2)cc1 (stereo not drawn)	9.2µM*	-9%	1%	16µM*	-20
Cc1cc(C)n(-c2nc(C)c(C)c(=O)n2CC(=O)Nc2ccc([N+](=O)[O-])cc2)n1	21µM*	x	x	u	x
N#CC1=C(Nc2ccccc2)SC=C(c2ccccc2)N=C1N1CCOCC1	29µM*	0%	-1%	5.8µM*	-7
O=C(NNC(=O)c1ccccc1-n1cccc1)c1ccc(Cl)nc1	21%	-3%	-8%	5%	18
O=S(=O)(c1ccccc1Cl)N1CCCC1c1nc(-c2ccc(Cl)cc2)no1 (stereo not drawn)	u	-22%	-19%	u	91
Cc1ccc(Cc2c(-c3ccco3)nc3ccc(Br)cn23)cc1	u	16µM*	18µM*	u	-16
O=C(CCl)NNC(=O)c1c(O)c2ccccc2[nH]c1=O	5.2µM*	15µM*	12µM*	4.6µM*	-102*
CCOC(=O)/C=C/C(=O)Nc1ccccc1-c1ccccc1NC(=O)/C=C/C(=O)OCC	5.2µM*	23µM*	u	4.6µM*	-83*
CC(C)COc1cccc(C(=O)Nc2ccc(CN3CCOCC3)cc2)c1	u	u	-15%	23µM*	-82*
CC(=O)Oc1ccc2nc(/C=C/c3ccccc3)oc(=O)c2c1	-2%	8%	4%	3%	2
CCCCN(NC(C)=O)c1nc(Cl)nc(NC(C)C)n1	-2%	6%[9.24 µM]	-4%	-13%	-5
COc1cccc(C2=CC(c3ccccc3O)NC(C)(C)N2)c1 (stereo not drawn)	16µM*	x	x	13µM*	x
Cc1cccc(C)c1OCCNC(=O)c1ccc2ccccc2n1	16µM*	-9%	-2%	21µM*	38
COc1ccc(C(=O)N2CCN(c3ccc(C(C)=O)cc3)CC2)cc1S(=O)(=O)N1CCCC1	11%	6%	3%	-7%	17
O=C(NCc1ccccc1)c1onc(CSc2ccc(F)c(F)c2)c1C(=O)NCc1ccccc1	-28%	24%	0%	u	-2
COc1ccc(C2CC(c3ccccc3)=NN2C(=O)COC(=O)c2cnc(Cl)c(Cl)c2)cc1 (stereo not drawn)	u	12%	20%	21µM*	0
O=C1NC(Cc2ccc(O)cc2)c2nc3ccc(Cl)cc3c(=O)n2-c2cc3ccccc3cc21 (stereo not drawn)	5.2µM*	u	15µM*	6.5µM*	20
COc1cc(=O)n2c(c1C(=O)NCc1ccco1)CCN(C(=O)c1c(F)ccc(F)c1F)CC2	-12%	x	x	26%	x
C/C=C/c1ccc(OCC(=O)Nc2ccncc2)c(OC)c1	u	-21%	-26%	18µM*	-10
CCOC(=O)[C@]12CCCC=C1N(Cc1ccc3c(c1)OCO3)C(=O)[C@H](CC(=O)NCCCN1CCCC1=O)C2	-5%	0%	7%	1%	-16
CCOC(=O)C1=CC[C@@H](c2ccco2)N(S(=O)(=O)c2ccc(C)cc2)[C@H]1C(=O)OCC	18µM*	7%	9%	u	1
CC1(C)CNC(=O)c2sc(N3CCOCC3)nc2C1	21µM*	-4%	-6%	8.2µM*	-17
O=C(NCCN1CCC(n2c(=O)[nH]c3ccccc32)CC1)C(c1ccccc1)c1ccccc1	16µM*	u	u	16µM*	-80*
COc1cc(NC(=O)C2C3CCC(O3)C2C(=O)O)cc(OC)c1 (stereo not drawn)	-14%	u	u	2%	97

Screens deposited in PubChem by National Center for Advancing Translational Sciences (NCATS).
